PubChem BioAssay (EPA / NIEHS)
Results filed as inconclusive are left out. Activity calls are given as the source filed them. Rule for the calls, unless noted: active = hit-call score of the fitted dose curve at least 0.9, where 1 is the maximum; inactive = score below 0.9.

Tests used:
[1] = UKN5_HCS_SBAD2_cell_viability: Viability Assessment in the University of Konstanz (UKN) Leist Lab Neurite Outgrowth Assay in human iPSC-derived immature Dorsal Root Ganglia Neurons (UKN5) (AID 2284056)
Procedure, shortened: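 iPSC-derived immature peripheral neurons (SBAD2) seeded on Matrigel with CHIR99021, SU5402 and DAPT, dosed 1 h later for 24 h. Viability from Hoechst H-33342 and calcein-AM live staining, high-content imaging; bidirectional fit versus DMSO.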

[2] = UKN5_HCS_SBAD2_neurite_outgrowth: University of Konstanz (UKN) Leist Lab Neurite Outgrowth Assay in human iPSC-derived immature Dorsal Root Ganglia Neurons (UKN5) (AID 2284070); details: actives raise or lower the signal
Procedure, shortened: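 Cryopreserved SBAD2 peripheral neurons were seeded at 100.000 cells/cm2 in N2-S/KSR medium containing CHIR99021, SU5402 and DAPT, then exposed to compounds for 24 h. Neurite area from calcein-AM high-content imaging was fitted bidirectionally against DMSO.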

[3] = UKN2_HCS_IMR90_neural_migration: University of Konstanz (UKN) Leist Lab Neural Crest Cell Migration Assay in human induced IMR90 Pluripotent Stem Cells (UKN2) (AID 2284204); details: actives raise or lower the signal
Procedure, shortened: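 Using a 96-well stopper format with PLO/laminin/fibronectin coating, neural crest cells from iPSC migrate in cytokine-supplemented N2-S medium; after 24 h, chemicals are applied for a further 24 h, then cells are imaged after dye staining.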

[4] = UKN4_HCS_LUHMES_neurite_outgrowth: University of Konstanz (UKN) Leist Lab Neurite Outgrowth Assay in human LUHMES cells (UKN4) (AID 2284206); details: actives raise or lower the signal
Procedure, shortened: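 Read-out: calcein-AM neurite area by high-content fluorescence imaging, with Hoechst H-33342 viability counterstain, after 24 h chemical exposure of day-2 differentiated LUHMES cells. Activity fitted bidirectionally against DMSO baseline.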

[5] = UKN4_HCS_LUHMES_cell_viability: Viability Assessment in the University of Konstanz (UKN) Leist Lab Neurite Outgrowth Assay in human LUHMES cells (UKN4) (AID 2284232)
Procedure, shortened: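 Day-2 differentiated LUHMES, 30000 cells/well, dosed ~30 min–2 h post-seeding; 24 h treatment incl. staining; Hoechst H-33342 + calcein-AM at 23.5 h; HCS imaging; DMSO-normalized, bidirectional fit.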

[6] = UKN2_HCS_IMR90_cell_viability: Viability Assessment in the University of Konstanz (UKN) Leist Lab Neural Crest Cell Migration Assay in human induced IMR90 Pluripotent Stem Cells (UKN2) (AID 2284233);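 note: viability of neural crest cells differentiated from IMR90 iPSC measured by calcein-AM fluorescence imaging; cells exposed to compound for 24 h after a 24 h migration phase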
Procedure, shortened: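 cMINC format, iPSC-derived neural crest (IMR90); 24 h migration (EGF/FGF, N2-S), then 24 h toxicant. Calcein-AM/H-33342 stain 30 min; fluorescence intensity by HCS; DMSO-normalised, bidirectional fitting.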

[7] = CCTE_Mundy_HCI_Cortical_NOG_NeuriteCount: CCTE's Neurite Outgrowth Assay in rat cortical cells for Neurite Count, Mundy Lab (AID 2284212);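 note: cells fixed about two days after chemical exposure began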
Procedure, shortened: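 Rat cortical primary cells; compound added 2 h post-plating, 1/10 dilution of working solution. Anti-betaIII-tubulin/AF488 ICC; ArrayScan neurite count vs DMSO.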

[8] = CCTE_Mundy_HCI_Cortical_NOG_NeuronCount: CCTE's Neurite Outgrowth Assay in rat cortical cells for Neuron Count, Mundy Lab (AID 2284236; active = hit-call score of the fitted dose curve at least 0.9, where 1 is the maximum;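 note: neurons counted by imaging betaIII-tubulin and Hoechst stained cortical cells; cells exposed to compound for about 48 hours before fixation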)
Procedure, shortened: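 Read-out: neuron number by high-content imaging of betaIII-tubulin (Alexa Fluor-488) and Hoechst-labelled rat primary cortical cells.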

[9] = CCTE_Mundy_HCI_Cortical_NOG_BPCount: CCTE's Neurite Outgrowth Assay in rat cortical cells for Branch Point Count, Mundy Lab (AID 2284237)
Procedure, shortened: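 Measured 50.33 h after dosing, this morphology endpoint uses rat primary cortical cultures labelled for betaIII-tubulin. Branch points are quantified by high-content imaging, with DMSO as negative control and baseline.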

[10] = CCTE_Mundy_HCI_hNP1_Casp3_7: CCTE's Caspase-Glo 3/7 Assay in human neuroprogenitor cells for Apoptosis, Mundy Lab (AID 2284240)
Procedure, shortened: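 Neuroepithelial-lineage stem cells from WA09 embryonic cells were treated with chemicals after 40–44 h of culture. Twenty-four hours later, caspase-3/7 activation was detected luminescently after a 30 min room-temperature reagent step, with DMSO as baseline.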

[11] = CCTE_Mundy_HCI_hNP1_CellTiter: CCTE's Cell Titer-Glo 2 Assay in human neuroprogenitor cells for Viability, Mundy Lab (AID 2284241; active = hit-call score of the fitted dose curve at least 0.9, where 1 is the maximum)
Procedure, shortened: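 Measures ATP content in human neural progenitors derived from WA09 embryonic cells. Read-out at 26.5 hours after dosing, with DMSO serving as the negative control and baseline.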

[12] = CCTE_Mundy_HCI_iCellGluta_NOG_NeuriteCount: CCTE's Neurite Outgrowth Assay in iCellGluta cells for Neurite Count, Mundy Lab (AID 2284342; active = hit-call score of the fitted dose curve at least 0.9, where 1 is the maximum;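 note: chemical exposure about 48 hours starting 2 hours after plating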)
[13] = CCTE_Padilla_ZF_Score.Craniofacial: CCTE's 144 Hour Post-fertilization zebrafish Assay Score for Craniofacial Malformation, Padilla Lab (AID 2284405)
Procedure, shortened: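 Craniofacial defects were scored at 6 dpf by two blinded observers using stereomicroscopy. Exposure of wild-type embryos began at 6–8 hpf in sealed wells of 10% Hanks' solution at 26C, with chemical removed by rinsing at 5 dpf.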

[14] = CCTE_Padilla_ZF_Score.Edema: CCTE's 144 Hour Post-fertilization zebrafish Assay Score for Edema Malformation, Padilla Lab (AID 2284406)
Procedure, shortened: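 Edema scored at 6 dpf by two blinded observers under a stereo microscope, in single outbred wild-type larvae exposed from 6-8 hpf in sealed wells (Hanks', 26C, 14:10 h light) and chemical-free after a 5 dpf rinse.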

[15] = CCTE_Padilla_ZF_Score.Spine: CCTE's 144 Hour Post-fertilization zebrafish Assay Score for Spine Malformation, Padilla Lab (AID 2284407)
Procedure, shortened: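 Spine malformation scored at 6 dpf by two independent blinded observers under stereomicroscope, after static sealed exposure from 6–8 hpf at 26C in Hanks' solution with rinse on 5 dpf. Positive-direction fit against DMSO control.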

[16] = CCTE_Padilla_ZF_Score.Swim_bladder: CCTE's 144 Hour Post-fertilization zebrafish Assay Score for Swim Bladder Malformation, Padilla Lab (AID 2284408)
Procedure, shortened: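 Swim bladder inflation scored at 6 dpf by two blinded observers under a stereo microscope. Exposure ran from 6–8 hpf in sealed wells of 10% Hanks' at 26C, with rinsing at 5 dpf; DMSO served as baseline.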

[17] = CCTE_Padilla_ZF_Score.Position: CCTE's 144 Hour Post-fertilization zebrafish Assay Score for Position, Padilla Lab (AID 2284409)
Procedure, shortened: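 Wild-type zebrafish embryos (with chorions) exposed singly from 6–8 hpf in sealed wells of Hanks' solution at 26C, rinsed at 5 dpf. At 6 dpf, blinded assessors scored abnormal water-column position by brightfield stereomicroscopy, relative to DMSO.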

[18] = CCTE_Padilla_ZF_Score.Living: CCTE's 144 Hour Post-fertilization zebrafish Assay Score for Viability, Padilla Lab (AID 2284410);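 note: larval death at 6 dpf judged by absent heartbeat or coagulation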
Procedure, shortened: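 Mortality at 6 dpf, judged as absent heartbeat or coagulation by two blinded observers, after sealed static exposure beginning at 6–8 hpf at 26C. Larvae were rinsed free of chemical at 5 dpf, and activity was fitted relative to DMSO.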

[19] = CCTE_Padilla_ZF_Score.General: CCTE's 144 Hour Post-fertilization zebrafish Assay Score for General Malformation, Padilla Lab (AID 2284411)
Procedure, shortened: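 Malformation, death and hatching were scored at 6 dpf by two blinded observers under a stereo microscope. Embryos were dosed singly from 6-8 hpf in sealed plates of 10% Hanks' at 26C and rinsed on 5 dpf; DMSO baseline.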

[20] = CCTE_Padilla_ZF_Score.Tail: CCTE's 144 Hour Post-fertilization zebrafish Assay Score for Tail Malformation, Padilla Lab (AID 2284414)
Procedure, shortened: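 Tail malformations were scored at 6 dpf by two blinded assessors under a stereo microscope. Chorionated embryos had been exposed from 6-8 hpf in sealed wells of 10% Hanks' at 26 C, then rinsed free of chemical at 5 dpf.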

[21] = CCTE_Padilla_ZF_Score.Blood_pooling: CCTE's 144 Hour Post-fertilization zebrafish Assay Score for Blood Pooling, Padilla Lab (AID 2284415)
Procedure, shortened: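 Blood pooling was scored at 6 dpf under a stereo microscope by two blinded assessors, fitted upward against DMSO. Single embryos were dosed at 6–8 hpf in 10% Hanks', kept sealed at 26C (14:10 h cycle) and rinsed at 5 dpf.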

[22] = CCTE_Padilla_ZF_Score.Any: CCTE's 144 Hour Post-fertilization zebrafish Assay Score for Any Mortality or Malformation, Padilla Lab (AID 2284416)
Procedure, shortened: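 Wild-type zebrafish embryos with chorions, one per well in 10% Hanks' from 6–8 hpf, dosed in sealed plates at 26 C, 14:10 h light:dark; rinsed at 5 dpf; blinded scoring at 6 dpf for death or malformation, versus DMSO.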

[23] = target: Estrogen receptor (Homo sapiens) (UniProt P03372); experiment: CCTE_Deisenroth_AIME_96WELL_LUC_Active: CCTE's 96-well Estrogen Receptor Transactivation Assay with AIME metabolic competence (ERTA luciferase; metabolism positive), Deisenroth Lab (AID 2284023; active = hit-call score of the fitted dose curve at least 0.9, where 1 is the maximum)
Estrogen receptor (Homo sapiens), sequence (P03372 whole entry, looked up): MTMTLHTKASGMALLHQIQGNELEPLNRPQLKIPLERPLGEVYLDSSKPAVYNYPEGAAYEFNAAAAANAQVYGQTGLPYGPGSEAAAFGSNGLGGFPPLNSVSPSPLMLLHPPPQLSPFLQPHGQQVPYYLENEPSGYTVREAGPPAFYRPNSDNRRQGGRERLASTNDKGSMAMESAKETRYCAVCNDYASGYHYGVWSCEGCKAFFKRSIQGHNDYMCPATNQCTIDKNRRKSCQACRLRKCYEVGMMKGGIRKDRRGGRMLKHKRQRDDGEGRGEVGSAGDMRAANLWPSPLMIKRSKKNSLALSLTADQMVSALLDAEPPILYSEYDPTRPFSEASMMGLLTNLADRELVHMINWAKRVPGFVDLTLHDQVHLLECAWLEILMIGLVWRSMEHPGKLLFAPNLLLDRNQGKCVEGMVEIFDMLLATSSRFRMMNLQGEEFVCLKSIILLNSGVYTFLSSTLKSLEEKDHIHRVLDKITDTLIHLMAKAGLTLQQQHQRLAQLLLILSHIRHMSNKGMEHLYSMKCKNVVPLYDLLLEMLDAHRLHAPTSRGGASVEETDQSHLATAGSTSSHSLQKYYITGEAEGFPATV
Procedure, shortened: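 Metabolism-positive mode: induced rat hepatic S9 in alginate microspheres conditions test solutions (0.002 - 200 uM, 10 points) for 2 hours. VM7Luc4E2 ER luciferase reporter cells then exposed 24 h; positive-direction fit against 17beta-estradiol, n=4 typical.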

[24] = target: Estrogen receptor (Homo sapiens) (UniProt P03372); experiment: CCTE_Deisenroth_AIME_96WELL_LUC_Inactive: CCTE's 96-well Estrogen Receptor Transactivation Assay without AIME metabolic competence (ERTA luciferase; metabolism negative), Deisenroth Lab (AID 2284025; active = hit-call score of the fitted dose curve at least 0.9, where 1 is the maximum)
Procedure, shortened: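 Metabolism-negative arm: chemicals (0.002–200 uM, 10 points) incubated 2 h with alginate-water microspheres, then medium moved onto VM7Luc4E2 cells for 24 h luciferase read-out. Positive direction vs 17beta-estradiol; n≥4 experiments.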

[25] = CCTE_Deisenroth_AIME_96WELL_CTox_Active: Cytotoxicity Assessment (CTOX) in CCTE's 96-well Estrogen Receptor Transactivation Assay with AIME metabolic competence (metabolism positive), Deisenroth Lab (AID 2284028; active = hit-call score of the fitted dose curve at least 0.9, where 1 is the maximum)
Procedure, shortened: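 Cytotoxicity in VM7Luc4E2 breast cells after 24 h exposure to medium from a 2 h metabolic pre-incubation with induced rat hepatic S9 in alginate microspheres; fluorescent live-cell protease readout, 10-point series 0.002–200 uM, n=4.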

[26] = CCTE_Deisenroth_AIME_96WELL_CTox_Inactive: Cytotoxicity Assessment (CTOX) in CCTE's 96-well Estrogen Receptor Transactivation Assay without AIME metabolic competence (metabolism negative), Deisenroth Lab (AID 2284029; active = hit-call score of the fitted dose curve at least 0.9, where 1 is the maximum)
Procedure, shortened: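 Cytotoxicity in VM7Luc4E2 breast cells was scored as loss of fluorescent signal from a live-cell protease substrate 24 h after exposure, using bidirectional curve fitting. Test media came from a 2 h metabolism-negative pre-incubation (alginate-water, no hepatic S9) of compounds at 0.002-200 uM, with at least four replicates.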

O.O=S(=O)([O-])[O-].[Mn+2]
AC50 [1]: 18.8 µM (active)
outcome [2]: inactive
outcome [3]: inactive
outcome [4]: inactive
outcome [5]: inactive
AC50 [6]: 50 µM (active)

CCN(CC)CCCC(C)Nc1nc(C)cc(Nc2ccc3nc(C)cc(N)c3c2)n1 (stereo not drawn)
outcome [7]: inactive
outcome [8]: inactive
outcome [9]: inactive

O=C(CC(=O)C(F)(F)F)C(F)(F)F
outcome [10]: inactive
outcome [11]: inactive
outcome [12]: inactive
outcome [13]: inactive
outcome [14]: inactive
outcome [15]: inactive
outcome [16]: inactive
outcome [17]: inactive
outcome [18]: inactive
outcome [19]: inactive
outcome [20]: inactive
outcome [21]: inactive
outcome [22]: inactive

c1ccc([C@H]2O[C@H]2c2ccccc2)cc1
AC50 [23]: 66.7 µM (active)
AC50 [24]: 72.1 µM (active)
outcome [25]: inactive
outcome [26]: inactive

c1ccc(CCCc2ccccc2)cc1
outcome [23]: inactive
AC50 [24]: 37.4 µM (active)
outcome [25]: inactive

Cc1ccccc1
outcome [1]: inactive
outcome [2]: inactive
outcome [3]: inactive
outcome [4]: inactive
outcome [5]: inactive
outcome [6]: inactive

COc1ccc(C=Cc2ccc(OC)cc2)cc1
outcome [23]: inactive
outcome [24]: inactive
outcome [25]: inactive
outcome [26]: inactive

O=C(C=Cc1ccccc1)c1ccccc1
AC50 [23]: 31.9 µM (active)
AC50 [24]: 28.2 µM (active)
outcome [25]: inactive
AC50 [26]: 114 µM (active)
